# What was measured:
# Test in all cases: DAPPL (digital affinity profiling via proximity ligation, sequencing); 10 mM Tris-HCl pH 7.5, 50 mM NaCl, 1 mM DTT, 4% glycerol, room temperature, 30 min; GST-TFs on glutathione beads, 16-mer random dsDNA library, 0.1% formaldehyde crosslink after washing; high values mean tight binding
# FEV = molecular target: T1, FEV (Homo sapiens, UniProt Q99581 1-238); conditions: protein: recombinant; tags: N-terminal GST; dsDNA, one strand shown
# T1 sequence: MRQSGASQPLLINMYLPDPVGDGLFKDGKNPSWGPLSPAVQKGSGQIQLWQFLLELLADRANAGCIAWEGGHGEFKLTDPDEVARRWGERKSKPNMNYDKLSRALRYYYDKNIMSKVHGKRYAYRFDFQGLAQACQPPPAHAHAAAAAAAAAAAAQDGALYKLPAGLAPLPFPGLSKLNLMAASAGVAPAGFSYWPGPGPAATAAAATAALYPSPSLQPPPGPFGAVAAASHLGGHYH
# How it was run: (§1)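 Sequencing on an Illumina NextSeq500 followed washing, crosslinking with 0.1% formaldehyde, proximity ligation (BsaI/T4 ligase, 1 h, 37 °C) and PCR amplification of pools that had been incubated for 30 min at room temperature with 200 nmole of a random double-stranded 16-mer DNA library in Tris/NaCl/DTT/glycerol buffer. Each pool held DNA-barcoded human transcription factors, expressed in yeast as GST fusions and captured on glutathione beads, plus a tag-only sample. Binding signal is a hexamer's read frequency for a factor divided by its frequency in the tag-only sample.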
# ETV5 = ETV5 (Homo sapiens, UniProt P41161 1-510); conditions: protein: recombinant; tags: N-terminal GST; dsDNA, one strand shown
# How it was run: as §1
# HSF1 = HSF1 (Homo sapiens, UniProt Q00613 1-529); conditions: protein: recombinant; tags: N-terminal GST; chain copies: 3; dsDNA, one strand shown
# How it was run: as §1
# SPIC = molecular target: T2, SPIC (Homo sapiens, UniProt Q8N5J4 1-248); conditions: protein: recombinant; tags: N-terminal GST; dsDNA, one strand shown
# T2 sequence: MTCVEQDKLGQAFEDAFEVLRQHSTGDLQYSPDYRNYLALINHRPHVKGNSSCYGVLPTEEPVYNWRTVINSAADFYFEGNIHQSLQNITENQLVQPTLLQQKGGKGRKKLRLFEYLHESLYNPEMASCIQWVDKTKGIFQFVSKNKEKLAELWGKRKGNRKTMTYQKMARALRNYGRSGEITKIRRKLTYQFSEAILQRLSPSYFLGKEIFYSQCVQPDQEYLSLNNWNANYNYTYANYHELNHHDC
# How it was run: as §1
# ELF4 = ELF4 (Homo sapiens, UniProt Q99607 1-663); conditions: protein: recombinant; tags: N-terminal GST; dsDNA, one strand shown
# How it was run: as §1
# ELK4 = molecular target: T3, ELK4 (Homo sapiens, UniProt P28324-2 1-405); conditions: protein: recombinant; tags: N-terminal GST; dsDNA, one strand shown
# T3 sequence: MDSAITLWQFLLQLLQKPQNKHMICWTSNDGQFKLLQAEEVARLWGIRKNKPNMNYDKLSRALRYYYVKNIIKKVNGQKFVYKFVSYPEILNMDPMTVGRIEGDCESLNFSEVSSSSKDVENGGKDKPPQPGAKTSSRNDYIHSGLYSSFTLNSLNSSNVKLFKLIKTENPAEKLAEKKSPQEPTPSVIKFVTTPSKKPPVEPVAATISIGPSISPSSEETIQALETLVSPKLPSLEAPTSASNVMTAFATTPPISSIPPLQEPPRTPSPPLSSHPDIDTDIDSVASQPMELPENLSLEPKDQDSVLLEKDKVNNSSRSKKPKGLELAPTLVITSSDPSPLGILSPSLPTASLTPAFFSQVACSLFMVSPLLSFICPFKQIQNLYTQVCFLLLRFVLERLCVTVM
# How it was run: as §1
# ETV2 = molecular target: T4, ETV2 (Homo sapiens, UniProt O00321 1-342); conditions: protein: recombinant; tags: N-terminal GST; dsDNA, one strand shown
# T4 sequence: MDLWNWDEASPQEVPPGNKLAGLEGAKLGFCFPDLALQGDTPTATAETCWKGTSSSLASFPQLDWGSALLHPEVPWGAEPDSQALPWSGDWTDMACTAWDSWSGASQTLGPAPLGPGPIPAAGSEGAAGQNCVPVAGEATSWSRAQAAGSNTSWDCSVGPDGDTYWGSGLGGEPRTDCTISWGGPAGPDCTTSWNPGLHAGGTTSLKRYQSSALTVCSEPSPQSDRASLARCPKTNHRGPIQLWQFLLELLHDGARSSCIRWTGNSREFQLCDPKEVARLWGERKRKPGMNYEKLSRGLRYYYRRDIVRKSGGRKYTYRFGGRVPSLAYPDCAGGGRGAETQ
# How it was run: as §1
# ELF3 = molecular target: T5, ELF3 (Homo sapiens, UniProt P78545 1-371); conditions: protein: recombinant; tags: N-terminal GST; dsDNA, one strand shown
# T5 sequence: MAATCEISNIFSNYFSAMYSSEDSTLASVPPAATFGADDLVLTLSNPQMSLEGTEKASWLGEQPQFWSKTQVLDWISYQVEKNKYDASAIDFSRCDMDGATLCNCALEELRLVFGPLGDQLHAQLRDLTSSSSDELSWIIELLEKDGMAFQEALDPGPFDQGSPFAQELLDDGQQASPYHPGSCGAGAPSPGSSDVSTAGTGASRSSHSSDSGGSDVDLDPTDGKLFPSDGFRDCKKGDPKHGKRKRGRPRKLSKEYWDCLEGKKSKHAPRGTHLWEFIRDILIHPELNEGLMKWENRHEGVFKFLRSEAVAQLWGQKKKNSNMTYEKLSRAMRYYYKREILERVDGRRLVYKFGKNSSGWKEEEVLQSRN
# How it was run: as §1
# CRX = CRX (Homo sapiens, UniProt O43186 1-299); conditions: protein: recombinant; tags: N-terminal GST; dsDNA, one strand shown
# How it was run: as §1
# ETV1 = ETV1 (Homo sapiens, UniProt P50549 1-477); conditions: protein: recombinant; tags: N-terminal GST; dsDNA, one strand shown
# How it was run: as §1
# ERF = molecular target: T6, ERF (Homo sapiens, UniProt P50548 1-548); conditions: protein: recombinant; tags: N-terminal GST; dsDNA, one strand shown
# T6 sequence: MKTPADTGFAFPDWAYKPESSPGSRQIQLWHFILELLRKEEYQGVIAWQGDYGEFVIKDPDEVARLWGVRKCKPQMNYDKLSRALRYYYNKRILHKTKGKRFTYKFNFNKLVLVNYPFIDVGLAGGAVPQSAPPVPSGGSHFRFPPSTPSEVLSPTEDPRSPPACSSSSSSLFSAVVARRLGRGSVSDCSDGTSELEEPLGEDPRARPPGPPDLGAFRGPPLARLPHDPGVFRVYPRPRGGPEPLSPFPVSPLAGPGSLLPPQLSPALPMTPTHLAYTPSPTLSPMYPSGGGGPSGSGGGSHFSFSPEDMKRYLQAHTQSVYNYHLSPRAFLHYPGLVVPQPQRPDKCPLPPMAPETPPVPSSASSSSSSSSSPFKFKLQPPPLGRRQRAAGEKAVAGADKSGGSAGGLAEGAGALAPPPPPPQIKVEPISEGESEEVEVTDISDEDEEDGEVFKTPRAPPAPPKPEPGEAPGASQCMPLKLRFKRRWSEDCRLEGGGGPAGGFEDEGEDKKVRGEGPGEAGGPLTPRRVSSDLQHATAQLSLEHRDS
# How it was run: as §1
# ETV3L = molecular target: T7, ETV3L (Homo sapiens, UniProt Q6ZN32 1-361); conditions: protein: recombinant; tags: N-terminal GST; dsDNA, one strand shown
# T7 sequence: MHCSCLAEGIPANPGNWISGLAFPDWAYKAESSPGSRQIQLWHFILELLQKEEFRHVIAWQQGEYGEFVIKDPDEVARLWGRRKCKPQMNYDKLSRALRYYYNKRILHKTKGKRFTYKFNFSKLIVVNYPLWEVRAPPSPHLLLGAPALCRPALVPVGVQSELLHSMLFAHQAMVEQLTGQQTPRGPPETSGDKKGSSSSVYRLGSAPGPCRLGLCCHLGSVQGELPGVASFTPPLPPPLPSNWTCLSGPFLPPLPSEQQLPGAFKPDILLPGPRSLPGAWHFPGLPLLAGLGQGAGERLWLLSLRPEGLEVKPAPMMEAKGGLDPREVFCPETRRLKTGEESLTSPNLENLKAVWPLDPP
# How it was run: as §1
# ETS2 = molecular target: T8, ETS2 (Homo sapiens, UniProt P15036 1-469); conditions: protein: recombinant; tags: N-terminal GST; dsDNA, one strand shown
# T8 sequence: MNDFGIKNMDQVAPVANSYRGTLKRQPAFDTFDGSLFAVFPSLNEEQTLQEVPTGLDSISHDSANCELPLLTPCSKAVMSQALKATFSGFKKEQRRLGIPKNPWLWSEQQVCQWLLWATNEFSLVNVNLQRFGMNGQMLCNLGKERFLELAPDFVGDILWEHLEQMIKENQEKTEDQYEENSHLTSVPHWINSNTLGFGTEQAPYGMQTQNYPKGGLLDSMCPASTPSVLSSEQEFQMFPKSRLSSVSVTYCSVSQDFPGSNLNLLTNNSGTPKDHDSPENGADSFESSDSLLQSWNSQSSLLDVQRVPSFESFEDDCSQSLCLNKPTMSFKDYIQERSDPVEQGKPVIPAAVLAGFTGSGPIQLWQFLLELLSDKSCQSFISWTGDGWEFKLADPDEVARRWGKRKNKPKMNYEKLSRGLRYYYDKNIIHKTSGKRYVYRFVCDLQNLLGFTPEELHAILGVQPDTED
# How it was run: as §1
# SPDEF = molecular target: T9, SPDEF (Homo sapiens, UniProt O95238 1-335); conditions: protein: recombinant; tags: N-terminal GST; dsDNA, one strand shown
# T9 sequence: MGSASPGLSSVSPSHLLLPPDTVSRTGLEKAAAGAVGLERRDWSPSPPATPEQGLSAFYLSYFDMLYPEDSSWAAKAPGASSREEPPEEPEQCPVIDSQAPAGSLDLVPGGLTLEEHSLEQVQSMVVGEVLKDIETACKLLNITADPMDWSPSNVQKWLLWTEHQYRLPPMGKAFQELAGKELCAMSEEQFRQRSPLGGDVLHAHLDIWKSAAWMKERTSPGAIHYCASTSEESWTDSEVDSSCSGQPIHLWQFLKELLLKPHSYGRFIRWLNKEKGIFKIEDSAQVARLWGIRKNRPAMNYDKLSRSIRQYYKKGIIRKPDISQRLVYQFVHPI
# How it was run: as §1
# ETV7 = molecular target: T10, ETV7 (Homo sapiens, UniProt Q9Y603 1-341); conditions: protein: recombinant; tags: N-terminal GST; dsDNA, one strand shown
# T10 sequence: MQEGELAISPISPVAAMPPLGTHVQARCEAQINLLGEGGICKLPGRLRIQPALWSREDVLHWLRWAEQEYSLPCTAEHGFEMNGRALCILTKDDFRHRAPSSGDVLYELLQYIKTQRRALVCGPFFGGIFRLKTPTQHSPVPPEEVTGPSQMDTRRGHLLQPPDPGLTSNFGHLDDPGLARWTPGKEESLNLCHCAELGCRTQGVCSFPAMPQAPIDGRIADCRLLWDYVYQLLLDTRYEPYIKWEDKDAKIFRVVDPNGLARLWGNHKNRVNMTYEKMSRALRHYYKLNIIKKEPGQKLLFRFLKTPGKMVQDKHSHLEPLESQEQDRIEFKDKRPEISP
# How it was run: as §1
# ELF5 = molecular target: T11, ELF5 (Homo sapiens, UniProt Q9UKW6-2 1-255); conditions: protein: recombinant; tags: N-terminal GST; dsDNA, one strand shown
# T11 sequence: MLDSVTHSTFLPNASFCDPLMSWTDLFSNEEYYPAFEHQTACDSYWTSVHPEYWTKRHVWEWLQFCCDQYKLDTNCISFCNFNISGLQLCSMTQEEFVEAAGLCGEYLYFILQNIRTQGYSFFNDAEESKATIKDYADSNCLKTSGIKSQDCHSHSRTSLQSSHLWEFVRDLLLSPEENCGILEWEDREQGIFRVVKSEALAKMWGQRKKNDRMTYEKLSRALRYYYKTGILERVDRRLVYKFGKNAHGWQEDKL
# How it was run: as §1
# ETV3 = molecular target: T12, ETV3 (Homo sapiens, UniProt P41162-2 1-143); conditions: protein: recombinant; tags: N-terminal GST; dsDNA, one strand shown
# T12 sequence: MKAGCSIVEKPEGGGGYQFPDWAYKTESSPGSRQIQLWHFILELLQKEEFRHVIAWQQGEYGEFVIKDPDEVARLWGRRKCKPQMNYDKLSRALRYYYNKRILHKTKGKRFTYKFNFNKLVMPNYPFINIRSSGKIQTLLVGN
# How it was run: as §1
# ETV6 = ETV6 (Homo sapiens, UniProt P41212 1-452); conditions: protein: recombinant; tags: N-terminal GST; dsDNA, one strand shown
# How it was run: as §1
# Chain of HSF1 (Q00613 whole entry): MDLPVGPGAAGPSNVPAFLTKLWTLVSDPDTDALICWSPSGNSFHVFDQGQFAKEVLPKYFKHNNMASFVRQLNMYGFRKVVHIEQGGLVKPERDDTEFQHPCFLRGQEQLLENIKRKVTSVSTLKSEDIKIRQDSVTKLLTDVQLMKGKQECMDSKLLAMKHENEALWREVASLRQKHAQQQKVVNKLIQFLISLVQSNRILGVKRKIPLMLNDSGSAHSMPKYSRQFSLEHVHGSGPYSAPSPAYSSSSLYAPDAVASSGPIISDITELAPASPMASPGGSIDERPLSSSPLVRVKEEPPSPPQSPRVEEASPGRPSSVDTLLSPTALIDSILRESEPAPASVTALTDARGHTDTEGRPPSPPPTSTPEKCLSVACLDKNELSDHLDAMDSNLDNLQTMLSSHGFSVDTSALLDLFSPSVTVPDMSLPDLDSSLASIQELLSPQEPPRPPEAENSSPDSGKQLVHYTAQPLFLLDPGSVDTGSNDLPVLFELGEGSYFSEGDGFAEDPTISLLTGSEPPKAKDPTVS
# Chain of CRX (O43186 whole entry): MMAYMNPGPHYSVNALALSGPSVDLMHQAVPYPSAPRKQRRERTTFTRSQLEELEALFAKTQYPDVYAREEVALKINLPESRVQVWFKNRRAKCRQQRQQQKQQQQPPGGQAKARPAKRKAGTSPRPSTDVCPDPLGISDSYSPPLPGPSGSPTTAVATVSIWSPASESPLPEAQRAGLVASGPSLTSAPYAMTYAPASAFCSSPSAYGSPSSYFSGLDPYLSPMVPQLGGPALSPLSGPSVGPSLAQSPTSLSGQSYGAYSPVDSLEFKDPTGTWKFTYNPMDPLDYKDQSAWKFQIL
# Chain of ETV1 (P50549 whole entry): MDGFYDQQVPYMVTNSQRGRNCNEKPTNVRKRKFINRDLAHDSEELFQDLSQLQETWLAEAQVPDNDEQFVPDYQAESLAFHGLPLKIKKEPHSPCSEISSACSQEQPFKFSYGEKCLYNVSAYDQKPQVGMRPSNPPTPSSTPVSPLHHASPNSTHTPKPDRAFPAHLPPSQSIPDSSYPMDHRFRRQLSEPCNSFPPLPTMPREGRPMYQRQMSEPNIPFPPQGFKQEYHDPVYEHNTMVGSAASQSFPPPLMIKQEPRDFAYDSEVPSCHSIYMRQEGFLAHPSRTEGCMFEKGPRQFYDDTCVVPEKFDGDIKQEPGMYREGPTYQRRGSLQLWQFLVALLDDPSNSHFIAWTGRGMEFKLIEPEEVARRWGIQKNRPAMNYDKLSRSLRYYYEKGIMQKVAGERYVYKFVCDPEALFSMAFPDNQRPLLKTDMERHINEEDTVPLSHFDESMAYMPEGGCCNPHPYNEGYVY
# Chain of ETV6 (P41212 whole entry): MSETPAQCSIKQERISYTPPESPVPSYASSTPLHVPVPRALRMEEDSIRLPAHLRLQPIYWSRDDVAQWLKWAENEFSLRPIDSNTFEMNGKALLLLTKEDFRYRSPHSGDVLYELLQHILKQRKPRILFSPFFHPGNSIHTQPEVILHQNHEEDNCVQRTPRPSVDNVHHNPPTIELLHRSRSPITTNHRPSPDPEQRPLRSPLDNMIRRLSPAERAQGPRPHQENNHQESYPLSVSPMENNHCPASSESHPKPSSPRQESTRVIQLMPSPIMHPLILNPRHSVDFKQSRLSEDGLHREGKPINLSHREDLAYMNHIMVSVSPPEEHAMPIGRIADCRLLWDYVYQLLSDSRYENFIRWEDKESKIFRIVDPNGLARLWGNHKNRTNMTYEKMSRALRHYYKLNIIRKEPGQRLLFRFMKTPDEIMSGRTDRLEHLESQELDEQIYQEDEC
# Chain of ELF4 (Q99607 whole entry): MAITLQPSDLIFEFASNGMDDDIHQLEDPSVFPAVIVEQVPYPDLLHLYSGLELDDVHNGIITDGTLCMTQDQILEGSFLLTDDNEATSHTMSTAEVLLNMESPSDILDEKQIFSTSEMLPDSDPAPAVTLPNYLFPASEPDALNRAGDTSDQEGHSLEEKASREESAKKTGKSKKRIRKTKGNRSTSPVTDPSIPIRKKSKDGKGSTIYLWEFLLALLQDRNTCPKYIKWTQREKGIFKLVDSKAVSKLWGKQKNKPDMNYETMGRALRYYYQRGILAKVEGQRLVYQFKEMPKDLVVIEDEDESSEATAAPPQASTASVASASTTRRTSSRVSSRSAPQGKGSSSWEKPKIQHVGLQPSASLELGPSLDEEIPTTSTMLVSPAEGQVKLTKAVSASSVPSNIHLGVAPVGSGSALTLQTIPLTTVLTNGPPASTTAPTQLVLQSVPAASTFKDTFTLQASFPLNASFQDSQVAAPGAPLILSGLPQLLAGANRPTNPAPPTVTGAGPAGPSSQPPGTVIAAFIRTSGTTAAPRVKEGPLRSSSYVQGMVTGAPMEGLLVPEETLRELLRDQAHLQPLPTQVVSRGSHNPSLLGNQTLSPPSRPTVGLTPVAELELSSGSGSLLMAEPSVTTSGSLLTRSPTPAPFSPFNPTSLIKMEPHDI
# Chain of ETV5 (P41161 whole entry): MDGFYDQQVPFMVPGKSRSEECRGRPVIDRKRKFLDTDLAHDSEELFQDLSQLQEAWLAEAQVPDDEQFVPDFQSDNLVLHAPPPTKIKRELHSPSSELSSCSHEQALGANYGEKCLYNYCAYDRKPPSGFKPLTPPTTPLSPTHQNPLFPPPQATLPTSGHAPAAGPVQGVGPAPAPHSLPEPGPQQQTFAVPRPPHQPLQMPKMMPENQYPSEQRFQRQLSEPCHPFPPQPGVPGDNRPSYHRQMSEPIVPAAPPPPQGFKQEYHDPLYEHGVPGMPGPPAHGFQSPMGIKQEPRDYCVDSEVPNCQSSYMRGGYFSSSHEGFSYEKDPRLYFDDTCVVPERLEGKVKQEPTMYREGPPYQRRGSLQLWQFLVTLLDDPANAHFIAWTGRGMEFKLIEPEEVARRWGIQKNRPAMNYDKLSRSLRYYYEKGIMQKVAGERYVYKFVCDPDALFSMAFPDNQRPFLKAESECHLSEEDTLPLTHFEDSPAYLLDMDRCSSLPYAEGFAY
sequence,measurement,setting,value
AAAGAC,binding signal,FEV,"1.06 fold enrichment (6-mer frequency, TF over GST control)"
same,binding signal,ETV5,"1.05 fold enrichment (6-mer frequency, TF over GST control)"
same,binding signal,HSF1,"1.11 fold enrichment (6-mer frequency, TF over GST control)"
same,binding signal,SPIC,"1.01 fold enrichment (6-mer frequency, TF over GST control)"
same,binding signal,ELF4,"1.04 fold enrichment (6-mer frequency, TF over GST control)"
same,binding signal,ELK4,"1.04 fold enrichment (6-mer frequency, TF over GST control)"
same,binding signal,ETV2,"1.03 fold enrichment (6-mer frequency, TF over GST control)"
same,binding signal,ELF3,"1.01 fold enrichment (6-mer frequency, TF over GST control)"
same,binding signal,CRX,"1.13 fold enrichment (6-mer frequency, TF over GST control)"
same,binding signal,ETV1,"1.03 fold enrichment (6-mer frequency, TF over GST control)"
same,binding signal,ERF,"1.08 fold enrichment (6-mer frequency, TF over GST control)"
same,binding signal,ETV3L,"1.06 fold enrichment (6-mer frequency, TF over GST control)"
same,binding signal,ETS2,"1.12 fold enrichment (6-mer frequency, TF over GST control)"
same,binding signal,SPDEF,"1.01 fold enrichment (6-mer frequency, TF over GST control)"
same,binding signal,ETV7,"1.03 fold enrichment (6-mer frequency, TF over GST control)"
same,binding signal,ELF5,"1.03 fold enrichment (6-mer frequency, TF over GST control)"
same,binding signal,ETV3,"1.01 fold enrichment (6-mer frequency, TF over GST control)"
same,binding signal,ETV6,"1.16 fold enrichment (6-mer frequency, TF over GST control)"

# Reference: PMC7862700, “An all-to-all approach to the identification of sequence-specific readers for epigenetic DNA modifications on cytosine”
